Unmarked numbers belong to inactive results. Activity calls are given as the source filed them.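 How the source made its calls, unless noted: active means mean inhibition above 46.68%, the untreated control wells mean plus 3 SD; inactive means the rest.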
Key:
[1] = target: Nuclear receptor coactivator 1 (Homo sapiens) (UniProt Q15788); test: NCOA1 GAL4-fusion reporter inhibition – cell-based, luminescence, quadruplicate, confirmation (AID 588820); settings: HEK293 GAL4-SRC1 luciferase reporter, at 3.6 µM, active compounds read high;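 further: 0% = DMSO wells and 100% = gossypol 36 µM treated wells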
[2] = repression of VP16-driven luciferase reporter – cell-based, luminescence, high throughput, counter-screen for SRC1 inhibitor project (AID 588824; in the data active means inhibition above about 25%); settings: cell-based VP16 transactivation luciferase luminescence; at 3.6 µM; active compounds read high

Sequence of Nuclear receptor coactivator 1 (Homo sapiens) (Q15788 whole entry, looked up, the tested form may be a part): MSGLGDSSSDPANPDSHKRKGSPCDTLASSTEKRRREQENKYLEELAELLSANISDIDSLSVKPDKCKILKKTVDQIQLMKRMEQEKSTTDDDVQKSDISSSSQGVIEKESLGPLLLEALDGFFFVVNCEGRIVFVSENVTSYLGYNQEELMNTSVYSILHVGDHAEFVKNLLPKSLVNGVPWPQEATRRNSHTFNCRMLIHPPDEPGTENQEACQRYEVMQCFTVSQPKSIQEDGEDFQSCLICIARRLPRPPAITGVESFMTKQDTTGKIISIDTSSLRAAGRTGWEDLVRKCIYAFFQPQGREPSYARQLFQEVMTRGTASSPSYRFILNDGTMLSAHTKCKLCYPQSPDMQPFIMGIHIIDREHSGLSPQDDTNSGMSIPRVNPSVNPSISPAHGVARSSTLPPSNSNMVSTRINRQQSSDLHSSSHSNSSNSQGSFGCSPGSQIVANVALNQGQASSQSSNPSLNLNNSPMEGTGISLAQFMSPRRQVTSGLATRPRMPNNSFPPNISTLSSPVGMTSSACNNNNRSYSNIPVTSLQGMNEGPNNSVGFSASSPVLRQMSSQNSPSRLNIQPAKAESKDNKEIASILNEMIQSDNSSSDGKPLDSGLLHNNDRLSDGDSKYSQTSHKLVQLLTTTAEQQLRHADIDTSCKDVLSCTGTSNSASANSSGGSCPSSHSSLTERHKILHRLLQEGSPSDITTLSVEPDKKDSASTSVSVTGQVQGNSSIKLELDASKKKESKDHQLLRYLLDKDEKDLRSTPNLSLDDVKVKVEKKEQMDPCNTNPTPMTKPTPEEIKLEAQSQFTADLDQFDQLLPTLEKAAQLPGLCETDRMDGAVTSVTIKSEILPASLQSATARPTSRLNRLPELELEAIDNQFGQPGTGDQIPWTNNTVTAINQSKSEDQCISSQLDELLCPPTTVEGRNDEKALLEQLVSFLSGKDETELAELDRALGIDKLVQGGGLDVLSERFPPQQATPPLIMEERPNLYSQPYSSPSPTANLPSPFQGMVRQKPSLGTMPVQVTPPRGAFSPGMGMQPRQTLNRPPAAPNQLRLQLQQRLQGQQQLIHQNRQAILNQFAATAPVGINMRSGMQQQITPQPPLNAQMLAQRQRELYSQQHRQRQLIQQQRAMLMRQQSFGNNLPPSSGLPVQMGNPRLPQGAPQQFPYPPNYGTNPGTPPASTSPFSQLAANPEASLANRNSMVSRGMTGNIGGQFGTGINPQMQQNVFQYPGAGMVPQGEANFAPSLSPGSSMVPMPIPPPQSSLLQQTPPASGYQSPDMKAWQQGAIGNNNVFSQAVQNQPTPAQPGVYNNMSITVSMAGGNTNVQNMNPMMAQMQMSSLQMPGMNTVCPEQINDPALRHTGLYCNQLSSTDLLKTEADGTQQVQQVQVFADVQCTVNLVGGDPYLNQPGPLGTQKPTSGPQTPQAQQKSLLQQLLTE

COc1cc(-c2cc3nc(NCc4cccs4)ccn3n2)cc(OC)c1OC
inhibition [1]: -21.6% | inhibition [2]: 6.25%

O=C(C[C@H]1C[C@H](C(=O)N2CCOCC2)[C@@]2(CCC3CCCC3)c3[nH]c4ccc(Cl)cc4c3CCN2C1=O)NCCCn1ccnc1
inhibition [1]: -4.01% | inhibition [2]: 2.48%

CC(O)c1nc2cc([N+](=O)[O-])ccc2n1Cc1ccccc1 (stereo not given)
inhibition [1]: -1.46% | inhibition [2]: -6.35%

CCOC(=O)c1ccc(NC(=O)c2ccc(CN3CCc4ccccc4C3)cc2)cc1
inhibition [1]: -48.8% | inhibition [2]: 30.4% (active)

COc1ccccc1-n1nnnc1SC(C)C(=O)NC1CCCC1 (stereo not given)
inhibition [1]: -17.1% | inhibition [2]: -10.9%

COCCN1C2=C(C(=O)CC(C)(C)C2)C(c2ccc(OC)c(OC)c2)C2=C1CC(C)(C)CC2=O
inhibition [1]: -10.8% | inhibition [2]: 12%

CC1Cc2ccccc2N1S(=O)(=O)c1cccc(C(=O)N2CCN(c3ncccn3)CC2)c1 (stereo not given)
inhibition [1]: 16.5% | inhibition [2]: 77.4% (active)

COc1cc(NC(=O)c2cccc3c(-c4cccnc4)coc23)cc(OC)c1OC
inhibition [1]: -19.1% | inhibition [2]: 28.3% (active)

O=C(NC(=S)Nc1cccc(Cl)c1N1CCCCC1)c1ccco1
inhibition [1]: -11.6% | inhibition [2]: 7.26%

Cc1cc2[nH]c(=O)c(=O)[nH]c2cc1S(=O)(=O)NC1CCC(C)CC1 (stereo not given)
inhibition [1]: -3.97% | inhibition [2]: -2.19%

CC(=O)Nc1ccc(NC(=O)C(C)OC(=O)CCSc2ccccc2Cl)cc1 (stereo not given)
inhibition [1]: -6.34% | inhibition [2]: 4.67%

CCc1nnc(SCc2ccc(C(=O)OC)o2)n1N
inhibition [1]: -6.33% | inhibition [2]: 4.87%

CC(=O)c1cn(CCOc2cc(C)ccc2C)c2ccccc12
inhibition [1]: -27% | inhibition [2]: 33.7% (active)

CCOC(=O)N1CCC(Nc2ncnc3c2cnn3-c2ccc(C)cc2C)CC1
inhibition [1]: -5.68% | inhibition [2]: 29% (active)

Cc1ccc(OCC(=O)NNC(=O)c2ccc3c(=O)n4c(nc3c2)CCC4)cc1
inhibition [1]: -7.39% | inhibition [2]: -3.2%

Reference: PubChem BioAssay
